# Measurements as given in the supplement of paper PMC3342239.
# Structures can show the parent of a compound that is named as a salt.
# Tested on: Saccharomyces cerevisiae
# Test: fraction of cells in G1 phase (DNA content, flow cytometry); higher = more cells with unreplicated DNA (G1 delay)
# Settings: temperature: 30 C; YPD; JTY2953 pdr5 snq2 (sensitized); drug added to: cultures diluted from stationary phase; 6-7 h
# Method: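 S. cerevisiae cultures in YPD at 30°C were treated with each drug of the Enzo FDA-approved library at 20 µg/ml (final µM given per drug). Cells were fixed after 6–7 h (S1) or 6 h (S2), or after 4.33 h for BY4741 (S3), then stained with SYTOX Green. %G1 is the Dean-Jett-Fox G1 peak area divided by the G1+G2/M peak areas, written as a fraction and averaged over at least two independent experiments. DMSO reference: mean ~0.49; >0.60 is called High G1 and <0.3876 Low G1. Scale: lower means mitotic delay.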
row,Structure (SMILES),fraction of cells in G1 phase
1,COc1cccc(C2(O)CCCCC2CN(C)C)c1 (stereo unspecified) [Tramadol HCl] (75.935 µM),0.492
2,CN1C[C@H](C(=O)N[C@]2(C)O[C@@]3(O)[C@@H]4CCCN4C(=O)[C@H](Cc4ccccc4)N3C2=O)C[C@@H]2c3cccc4[nH]cc(c34)C[C@H]21 [Dihydroergotamine mesylate] (34.2646 µM),0.527
3,C[C@]12CCC(=O)C(O)=C1CC[C@@H]1[C@@H]2CC[C@]2(C)C(=O)CC[C@@H]12 [Formestane] (66.1338 µM),0.566
4,COc1ccc(C(=O)c2c(C)n(CCN3CCOCC3)c3ccccc23)cc1 [Pravadoline] (52.8436 µM),0.594
5,O=P1(NCCCl)OCCCN1CCCl (stereo unspecified) [Ifosfamide] (76.6021 µM),0.489
6,C#CCN(C)C(C)Cc1ccccc1 (stereo unspecified) [Deprenyl] (89.4055 µM),0.518
